# Test results published in PubChem BioAssay AID2284352 (EPA ToxCast).
# Records with an inconclusive call do not appear. The source made the active and inactive calls. The calls were made as follows: active = hit-call score of the fitted dose curve at least 0.9, where 1 is the maximum; inconclusive = response in the unintended direction; inactive = score below 0.9.
# System: rainbow trout Peroxisome Proliferator-activated Receptor gamma (PPARg), gene 110528708
# Assay: ATG_rtPPARg_EcoTox2: Attagene TRANS-FACTORIAL EcoTox-2 HepG2 Assay for rainbow trout Peroxisome Proliferator-activated Receptor gamma (PPARg)
# Protocol: ATG_EcoTox2 is a cell-based, multiplexed assay created by modifying the existing Attagene TRANS-FACTORIAL system to include a panel of nuclear receptors from some or all the following species: human (Homo sapiens), african clawed frog (Xenopus laevis), rainbow trout (Oncorhynchus mykiss), japanese medaka (Oryzias latipes), and zebrafish (Danio rerio). The ECOTOX2-FACTORIAL format uses HepG2, a human liver cell line, with measurements taken at 24 hours after chemical dosing in a 24-well plate. ATG_rtPPARg_EcoTox2 is one of 29 assay components calculated in the ATG_EcoTox2 assay. It is designed to make measurements of mRNA induction, a form of inducible reporter, as detected with fluorescence intensity signals by Reverse transcription polymerase chain reaction (RT-PCR) and Capillary electrophoresis technology.The assay endpoint ATG_rtPPARg_EcoTox2 was analyzed in the positive analysis fitting direction relative to DMSO as the negative control and baseline of activity. Using a type of inducible reporter, measures of mRNA for gain-of-signal activity can be used to understand the reporter gene at the transcription factor-level as they relate to the gene PPARg. Furthermore, this assay endpoint can be referred to as a primary readout, because this assay has produced multiple assay endpoints where this one serves a reporter gene function. […]
# Human liver HepG2 cells are transiently transfected with multiple reporter transcription units (MRTUs) in 6-well plates using FuGene 6 reagent (Roche; 3 ml FuGene/1 mg DNA). […] A major difference between the CIS and TRANS system is that in CIS activities of endogenous TFs are measured, whereas the TRANS assay evaluates changes in activities of exogenous, chimeric NR-Gal4 proteins. […] The fragments were purified using Qiaquick PCR columns (Qiagen), analyzed on an ABI 3130xL genetic analyzer (Applied Biosystems) with peak positions identified by using a set of X-rhodamine (ROX)-labeled MapMarker1000 molecular weight standards (BioVentures). […]
row,Compound,outcome
1,CCCCOCN(C(=O)CCl)c1c(CC)cccc1CC,inactive
2,O=C(O)C(F)(F)C(F)(F)C(F)(F)C(F)(F)C(F)(F)C(F)(F)C(F)(F)F,inactive
3,O=S(=O)(O)C(F)(F)C(F)(F)C(F)(F)C(F)(F)C(F)(F)C(F)(F)F,inactive
